Counter-ions that a name gives are not always drawn. ± gives the standard deviation of the averaged measurements.
Columns and labels:
Test in all cases: growth (OD600 after 10 h); higher = more growth (less inhibition)
[1] = system: E. coli TESEC Alr+ wild-type control; details: compound 0.1 mM; raw OD600 reference: median of DMSO wells 0.241, cell-free background 0.041
Method: (§1)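 TESEC Mtb Alr E. coli, or the Alr+ wild-type control, in 384-well plates with Prestwick library compounds at 0.1 mM and 1% DMSO, across arabinose induction levels of 1E3 to 1E7 nM. Growth is read as OD600 after 10 h at 37 °C in triplicate biological replicates.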

E. coli TESEC Mtb Alr [2] = details: compound 0.1 mM
Method: as §1

E. coli TESEC Mtb Asd = details: compound 0.1 mM
Method: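 TESEC E. coli strains in which the native enzyme is deleted and replaced by arabinose-inducible Mtb Asd, DapB, CysH or TrpD, each grown in its selective medium. Strains were screened against the Prestwick library at 0.1 mM and 1% DMSO in 384-well format at low and high arabinose induction. Growth is read as OD600 after 10 h in triplicate.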

[3] = system: E. coli TESEC Alr+ wild-type control; details: compound 0.1 mM; raw OD600 reference: median of DMSO wells 0.49, cell-free background 0.052
Method: (§2)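 TESEC Mtb Alr E. coli (ΔaraC ΔtolC ΔentC Δalr ΔdadX, arabinose-inducible Mtb Alr) or the Alr+ wild-type control strain, grown in defined M9-fructose medium without D-alanine in 96-well plates with Prestwick library compounds at 0.1 mM and 1% DMSO. Low Alr induction is 0.1 µM arabinose and high induction is 10 mM arabinose.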

E. coli TESEC Mtb Alr [4] = details: compound 0.1 mM; remark: listed apart in the source
Method: as §2

[5] = arabinose 1000 nM, raw OD600 reference: median of DMSO wells 0.294, cell-free background 0.041
[6] = arabinose 10000 nM, raw OD600 reference: median of DMSO wells 0.264, cell-free background 0.041
[7] = arabinose 100000 nM, raw OD600 reference: median of DMSO wells 0.201, cell-free background 0.041
[8] = arabinose 1000000 nM, raw OD600 reference: median of DMSO wells 0.193, cell-free background 0.041
[9] = arabinose 10000000 nM, raw OD600 reference: median of DMSO wells 0.146, cell-free background 0.041
[10] = arabinose induction (level): High, raw OD600 reference: median of DMSO wells 0.331, cell-free background 0.041
[11] = arabinose induction (level): Low, raw OD600 reference: median of DMSO wells 0.417, cell-free background 0.041
[12] = arabinose 100 nM, raw OD600 reference: median of DMSO wells 0.413, cell-free background 0.052
[13] = arabinose 10000000 nM, raw OD600 reference: median of DMSO wells […], cell-free background 0.052

| SMILES | growth [1] | growth (E. coli TESEC Mtb Alr [2]; [5]) | growth (E. coli TESEC Mtb Alr [2]; [6]) | growth (E. coli TESEC Mtb Alr [2]; [7]) | growth (E. coli TESEC Mtb Alr [2]; [8]) | growth (E. coli TESEC Mtb Alr [2]; [9]) | growth (E. coli TESEC Mtb Asd; [10]) | growth (E. coli TESEC Mtb Asd; [11]) | growth [3] | growth (E. coli TESEC Mtb Alr [4]; [12]) | growth (E. coli TESEC Mtb Alr [4]; [13]) |
| --- | --- | --- | --- | --- | --- | --- | --- | --- | --- | --- | --- |
| COc1ccc(C(=O)NCc2cccnc2)cc1C(=O)NCc1cccnc1 [Picotamide monohydrate] | 0.234 ± 0.013 | 0.264 ± 0.034 | 0.258 ± 0.0067 | 0.189 ± 0.02 | 0.161 ± 0.0041 | 0.132 ± 0.0031 | 0.256 ± 0.042 | 0.41 ± 0.037 | 0.453 ± 0.033 | 0.4272 ± 0.0023 | 0.321 ± 0.024 |
| CC(N)C12CC3CC(CC(C3)C1)C2 (stereo not given) [Rimantadine Hydrochloride] | 0.228 ± 0.0089 | 0.293 ± 0.0047 | 0.2629 ± 0.0005 | 0.207 ± 0.025 | 0.18 ± 0.0024 | 0.151 ± 0.006 | 0.209 ± 0.019 | 0.497 ± 0.07 | 0.583 ± 0.077 | 0.407 ± 0.009 | 0.345 ± 0.011 |
| NC(CO)C(=O)NNCc1ccc(O)c(O)c1O (stereo not given) [Benserazide hydrochloride] | 0.0616 ± 0.0013 | 0.246 ± 0.0069 | 0.224 ± 0.0028 | 0.205 ± 0.033 | 0.0994 ± 0.0023 | 0.124 ± 0.0056 | 0.186 ± 0.018 | 0.186 ± 0.0073 | – | 0.337 ± 0.069 | 0.148 ± 0.03 |
| COc1cc(C(=O)NC2CCCNC2)cc(OC)c1OC (stereo not given) [Troxipide] | 0.225 ± 0.0045 | 0.286 ± 0.012 | 0.255 ± 0.0049 | 0.205 ± 0.016 | 0.191 ± 0.02 | 0.134 ± 0.0027 | 0.353 ± 0.075 | 0.427 ± 0.057 | – | 0.402 ± 0.014 | 0.359 ± 0.038 |
| COc1ccc(C(=O)NCc2ccc(OCCN(C)C)cc2)cc1OC [Itopride] | 0.241 ± 0.0038 | 0.298 ± 0.0084 | 0.268 ± 0.011 | 0.229 ± 0.029 | 0.176 ± 0.0056 | 0.159 ± 0.0051 | 0.303 ± 0.083 | 0.365 ± 0.11 | – | 0.407 ± 0.015 | 0.349 ± 0.0081 |
| CC(C)NCC(O)COc1cccc2[nH]ccc12 (stereo not given) [Pindolol] | 0.233 ± 0.0063 | 0.286 ± 0.024 | 0.271 ± 0.014 | 0.203 ± 0.0064 | 0.179 ± 0.0088 | 0.142 ± 0.00072 | 0.393 ± 0.0086 | 0.403 ± 0.021 | 0.474 ± 0.048 | 0.413 ± 0.0051 | 0.376 ± 0.013 |
| CC(C)NCC(O)COc1ccc(CCOCC2CC2)cc1 (stereo not given) [Betaxolol hydrochloride] | 0.222 ± 0.0081 | 0.301 ± 0.0039 | 0.26 ± 0.0051 | 0.232 ± 0.034 | 0.179 ± 0.014 | 0.161 ± 0.0056 | 0.264 ± 0.049 | 0.359 ± 0.069 | 0.562 ± 0.028 | 0.404 ± 0.011 | 0.341 ± 0.014 |
| COc1ccc(C2CNC(=O)C2)cc1OC1CCCC1 (stereo not given) [Rolipram] | 0.209 ± 0.0078 | 0.275 ± 0.012 | 0.29 ± 0.0047 | 0.177 ± 0.0086 | 0.198 ± 0.012 | 0.14 ± 0.0022 | 0.373 ± 0.044 | 0.425 ± 0.047 | – | 0.4 ± 0.013 | 0.311 ± 0.019 |
| N[C@@H]1CCCCN(c2c(F)cc3c(=O)c(C(=O)O)cn(C4CC4)c3c2Cl)C1 [Besifloxacin hydrochloride] | 0.04153 ± 0.00035 | 0.0427 ± 0.002 | 0.0401 ± 0.00026 | 0.0447 ± 0.0037 | 0.0402 ± 0.00095 | 0.0414 ± 0.0011 | 0.0501 ± 0.0019 | 0.0463 ± 0.00069 | 0.0537 ± 0.00057 | 0.05447 ± 0.00045 | 0.053 ± 0.0011 |
| CC(Cc1cccc(C(F)(F)F)c1)NCCOC(=O)c1ccccc1 (stereo not given) [Benfluorex] | 0.174 ± 0.0053 | 0.15 ± 0.094 | 0.163 ± 0.0039 | 0.209 ± 0.0022 | 0.0479 ± 0.0001 | 0.0634 ± 0.0014 | 0.163 ± 0.014 | 0.153 ± 0.0072 | – | 0.411 ± 0.01 | 0.0607 ± 0.0052 |
